# Experimental data published in ChEMBL document CHEMBL3988442, “University of Dundee, Small-Polar-MMV Screening Library” (2021).
# Hit rate of the full screen: of about 53,000 compounds, about 900 (1.7%) showed an effect of 50% or more. What follows is part of a selection rich in strong results, with near analogues and random picks from the rest.
# System: Mycobacterium tuberculosis
# Assay: Cornell - Phenotypic assay to identify agents that inhibit growth of Mycobacterium tuberculosis
# Format: functional
# Set-up: scale not given: direction of the effect not stated beside the values
# Conditions: 10 mM as filed; unlikely as a test dose
row,SMILES,Percent Effect
1,CC(C)C[C@H](N)COc1cccc(F)c1Oc1ccc(Cl)cc1,107.4%
2,CCCN1CCN(C(=O)Nc2ccccc2Cl)[C@H]2CS(=O)(=O)C[C@H]21,2.165%
3,O=C(c1cc(C2CCCC2)no1)N1CC(O)C1,18.4%
4,CC(C)(C)n1ncc2c(=O)[nH]c(NC3CC=CC3)nc21,82.93%
5,CNc1c(NCc2ccco2)c(=O)c1=O,-73.54%
6,CNC(=O)CS(=O)(=O)C1CCN(S(=O)(=O)c2ccccc2Br)CC1,7.561%
7,CN(C(=O)Cn1nnnc1C(C)(C)C)c1ccccc1,-5.466%
8,CN([C@@H]1CC[C@@H](N2CCCC2)[C@@H]1O)S(=O)(=O)c1ccccc1,24.86%
9,Nc1cccnc1N1CCN(c2ccccc2)CC1,11.1%
10,O=C(O)c1coc(COc2cccc(F)c2)n1,15.94%
11,CNc1ncc(CN(C)c2nccc(CCC(F)(F)F)n2)cn1,50.32%
12,CN(C)S(=O)(=O)N1CCOC(c2cccc(-c3cncnc3)n2)C1 (configuration not stated),50.13%
13,c1cncc(-c2nc3c(c(NCC4(c5ccncc5)CC4)n2)CCC3)c1,21.3%
14,CCNC(=O)CCc1c(C)nc2cc(O)nn2c1C,3.574%
15,c1ccc(CNc2ccccc2N2CCCC2)nc1,18.15%
16,CNc1nc(C(=O)NCc2cccnc2N(C)C)cs1,28.41%
17,O=C(COc1ccc2c(c1)CCC2)N1CCOCC1c1ncon1 (configuration not stated),12.9%
18,NS(=O)(=O)c1cccnc1NCc1ccco1,9.166%
19,CCc1ccc(NC(=O)C(C)N2CCN(Cc3ncc[nH]3)CC2)cc1 (configuration not stated),-0.1574%
20,CCOC(=O)Cn1ccc(NC(=O)Cc2ccccc2F)n1,99.82%
21,COc1ccc(CN2CCn3cc(CN4CCN(C)CC4)nc3C2)cc1.O=C(O)C(F)(F)F.O=C(O)C(F)(F)F.O=C(O)C(F)(F)F,3.435%
22,Cc1cc(C)c2cc(CNCc3ccc(C)o3)c3nn(C)c(=O)n3c2c1,-2.639%
23,O=C(O)c1ccc(S(=O)(=O)Nc2cnn(CC(F)(F)F)c2)cc1,41.5%
24,COc1ccc(OC)c(C2CCN(C3CCOCC3)C2)c1 (configuration not stated),-54.14%

row,SMILES,Percent Effect
1,Cc1csc(C(Cc2ccsc2)NC(=O)CN(C)Cc2ccccn2)n1.Cl (configuration not stated),68.23%
2,NC(=O)C1CCN(c2nccc(-c3c[nH]nc3C3CCCCC3)n2)CC1,12.19%
3,CS(=O)(=O)N1CCN(Cc2ccc(F)cc2Br)CC1,31.68%
4,CC(C)(C)c1cc(NC(=O)NCCc2nnc3n2CCC3)c(C#N)s1,18.93%
5,Cc1ccc2cc(C(=O)N3CCCN(C)CC3)ccc2n1,-5.453%
6,CS(=O)(=O)NCC1Cc2ccccc2O1 (configuration not stated),-12.85%
7,COc1ccc(CN(C)C(=O)NCc2c(C)cc(C)nc2OC)cc1,-10.68%
8,CCn1ncnc1C1CC(=O)NCc2nc(N3CCOCC3)sc21 (configuration not stated),3.2%
9,Cn1nc(Br)c2c(NCCCS(N)(=O)=O)ncnc21,24.15%
10,Cc1ncsc1-c1cc(C(=O)NCCO)ccn1,0.2276%
11,COc1ccc(CNC(=O)CNc2cc3c(cc2Cl)OCCCO3)cc1,53.68%
12,Cc1nn(Cc2ccc(F)cc2)c2[nH]nc(N)c12,41.44%
13,Cl.NCCc1cn(Cc2ccccn2)c2ccccc12,-5.41%
14,O=C(Nc1ccccc1)c1ccc(NCc2nccs2)nn1,40.64%
15,CCc1nnc(NC(=O)c2c3c(nn2C2CCS(=O)(=O)C2)CCC3)s1 (configuration not stated),-18.44%
16,CN(C)C(=O)C1CN(Cc2ccc(C#N)cc2)c2ccccc2O1 (configuration not stated),104.5%
17,O=C(CCc1cccc(F)c1F)N1CCCC(n2cncn2)C1 (configuration not stated),5.232%
18,O=C(CN1CC(c2nc(C3CC3)no2)C1)N1CCOCC1.O=C(O)C(=O)O,59.8%
19,COCC(=O)NCc1cc(=O)n2c(n1)CN(Cc1ccccc1)CCC2.O=C(O)C(F)(F)F,6.068%
20,CC1(C(=O)NC2CCCC2)CCCN(c2cnccn2)C1 (configuration not stated),15.8%
21,COCCN1C[C@@H]2[C@@H](OC)CCN(S(=O)(=O)c3cccnc3)[C@@H]2C1.O=C(O)C(F)(F)F.O=C(O)C(F)(F)F,21.64%
22,O=C(O)[C@H]1CN(Cc2ccccc2)C[C@@H]1C(=O)c1ccccc1,51.09%
23,O=S(=O)(NCCCn1cncn1)c1ccc2c(c1)CCC2,-2.394%
24,O=C(c1cccs1)N1CCC2(CC1)CN(c1ccsc1)C(=O)CO2,16.06%

row,SMILES,Percent Effect
1,CN(Cc1noc(-c2ccccc2)n1)C(=O)CSc1nnc(N)s1,-22.54%
2,COCCN1CC(C(=O)Nc2ccc3c(c2)CCC(=O)N3C)CC1=O (configuration not stated),-14.74%
3,CSc1ncccc1C(=O)NCC(c1ccco1)N(C)C (configuration not stated),23%
4,O=C(c1cscn1)N1CC[C@H]2[C@@H]1CCC(=O)N2c1ccccc1,102.6%
5,Cc1ccc(CN2CCc3onc(C(=O)NC(C)C)c3C2)o1.O=C(O)C(F)(F)F,1.183%
6,CNc1nc2c(s1)C(c1cccc(F)c1F)CC(=O)N2 (configuration not stated),-9.045%
7,CN(CCc1ccncc1)c1cnn(C)c(=O)c1Br,-2.68%
8,Cc1cc(N2CCCC2c2nnc3n2CCCCC3)nc(N)n1 (configuration not stated),-31.59%
9,CN(C)CCC1CCN(c2cc(N3CCCC3CO)ncn2)CC1 (configuration not stated),-19.44%
10,CC(C)n1ccc2c(NC(=O)c3n[nH]c4c3CCC4)cccc21,48.39%
11,O=C(O)C(F)(F)F.O=C(O)C(F)(F)F.c1coc(CN2C[C@@H]3CCCO[C@@H]3[C@H](N3CCCC3)C2)c1,-1.356%
12,CNc1ncc2c(n1)CN(CCc1ccc(C)cc1)C2=O,8.766%
13,COc1ccc2cc(NC(=O)CCNc3ncccn3)cnc2c1,-7.502%
14,CC(C)c1nnc(NC(=O)N(C)Cc2ccncc2)s1,-15.27%
15,COc1ccc(NC(=O)CCn2nc(-c3cccs3)oc2=O)cc1OC,-4.295%
16,O=C(NC1CCCN(CCc2ccccc2)C1)c1ccccn1 (configuration not stated),35.43%
17,O=C(NCc1ccc(Br)cc1F)C1(O)CCSCC1,15.88%
18,COC(=O)c1sccc1S(=O)(=O)N1CCC(Oc2ncccc2Cl)CC1,63.53%
19,CN(Cc1cc2cc(F)ccc2[nH]1)C(=O)C1CC(=O)N(C2CCCC2)C1 (configuration not stated),65.9%
20,O=C(O)CC(O)(CC(=O)O)C(=O)O.c1ccc([C@@H]2CN(Cc3cccnc3)C[C@H]2c2cc[nH]n2)cc1,51.47%
21,Cc1nn(C)c(N(C)C)c1CNC1CCCCNC1=O (configuration not stated),63.11%
22,CCc1cc(NCCS(=O)(=O)N(C)C)nc(N2CCOCC2)n1,22.77%
23,Cn1nccc1-c1ncc(-c2cc(C(=O)O)n(CC3CC3)c2)cn1,-21.93%
24,O=C(O)c1ccccc1-c1cnc(CNC(=O)C2CCOCC2)nc1,-26.12%
